Screens from PubChem BioAssay.
zVAD death inh = blocks zVAD induced death of L929 cells; viability rescue, % at 10 µM; L929 zVAD necroptosis rescue, ATP luminescence, 24 h; with zVAD 60 µM; AID 1377; actives 0.38% (n = 220,000);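 active = activation, scaled between plate controls, above about 75%, limit read from the data; inactive = activation under that limit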
TNF death inh = TNF-alpha cell death inhibition in Jurkat FADD-/- cells; activation (protection from cell death), % at 10 µM; Jurkat FADD-/- TNF necroptosis rescue, ATP luminescence, 24 h; 0 = TNF only, 100 = no-TNF cells; actives 0.068% (n = 220,000); AID 463075;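 active = activation, meaning protection from cell death, of at least 50% relative to plate controls; inactive = activation below 50%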;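 note: necroptosis triggered by 40 ng/mL TNF-alpha added together with compound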
Mcl1 Bid PPI = disrupts binding of human Mcl-1 to Bid peptide; Q07820; TR-FRET Mcl-1/Bid-Dy647 peptide binding, 1536-well; inhibition, % at 21.7 µM; actives 0.97% (n = 220,000);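 active = compounds that cut the binding signal by more than half at the single screening dose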;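 note: His-tagged Mcl-1 with europium anti-His antibody binding Bid BH3 peptide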
Target sequence (Q07820 whole entry, looked up): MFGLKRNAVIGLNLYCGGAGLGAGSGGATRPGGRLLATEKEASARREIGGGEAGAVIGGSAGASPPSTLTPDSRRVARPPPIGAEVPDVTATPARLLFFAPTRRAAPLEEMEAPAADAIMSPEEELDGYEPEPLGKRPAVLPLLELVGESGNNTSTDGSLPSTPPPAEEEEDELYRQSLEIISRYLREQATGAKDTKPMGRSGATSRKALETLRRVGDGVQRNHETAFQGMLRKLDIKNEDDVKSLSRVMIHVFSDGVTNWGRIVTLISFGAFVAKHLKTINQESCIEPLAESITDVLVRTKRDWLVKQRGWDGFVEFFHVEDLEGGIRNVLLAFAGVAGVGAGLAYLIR
m-calpain inh = inhibitors of pig calpain II; purified calpain II, fluorogenic peptide substrate, 30 min; inhibition, % at 16 µM; actives 0.37% (n = 220,000); AID 1236;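 active = inhibition above about 50%, limit read from the data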
Mcl1-Noxa inh = disrupts binding of human Mcl-1 to Noxa peptide; Q07820; TR-FRET Mcl-1/Noxa peptide binding, 2 h; inhibition, % at 21.7 µM; actives 1.5% (n = 220,000); AID 1022;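 active = compounds that cut the protein-peptide binding signal by more than 50% relative to plate controls in a single-dose test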;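 note: His-tagged Mcl-1 with rhodamine Noxa BH3 peptide and terbium anti-His antibody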
Bim-Mcl-1 = disrupts Bim peptide binding to human Mcl-1. Bead-based flow cytometry, Bim peptide-Mcl-1 binding. inhibition, % at 10 µM. actives 0.1% (n = 190,000). AID 1009; in the data active = inhibition above about 40%
Of the large screens only hits and unclear results are named; the others gave an inactive call. Most compounds without a hit are left out; they make up all but 2.8% or so of the library.

O=C1Nc2ccccc2S/C1=C/c1cccs1	none (no result: Bim-Mcl-1)
COc1ccc(C2CC(c3ccccc3OC(C)=O)=NN2C(C)=O)cc1 (centres undefined)	none (no result: Bim-Mcl-1)
CC(C)n1c(Nn2cnnc2)nc2ccccc21	Mcl1-Noxa inh 102.6
N#Cc1c(NC(=O)CSc2ccccn2)oc(-c2ccccc2)c1-c1ccccc1	none
Cc1ccccc1C(=O)Oc1ccc(Sc2ccc(O)cc2)cc1	m-calpain inh 113
CCOc1ccc(N2CC(C(=O)NC3=NCCS3)CC2=O)cc1 (centres undefined)	none
Cc1ccc2[nH]c3c(c2c1)CCNC3=O	none
Cc1ccc2nc(NC(=O)c3cccc(-c4cc5ccccc5oc4=O)c3)sc2c1	Mcl1 Bid PPI 75
CCN(CC)S(=O)(=O)c1cccc(C(=O)N/N=C/c2ccc(O)c(O)c2O)c1	Mcl1-Noxa inh 94.5, Bim-Mcl-1 44.0
Cc1ccc(-c2cc(-c3ccco3)c(C#N)c(=O)[nH]2)cc1	Mcl1-Noxa inh 68 (no result: Bim-Mcl-1)
Cc1cc(N=Cc2c(O)ccc3cc(Br)ccc23)no1	Mcl1-Noxa inh 84
Cc1ccc(C)c(NS(=O)(=O)c2ccc3[nH]c(=O)oc3c2)c1	Mcl1-Noxa inh 59
COc1ccc(C(=O)/C=C/c2cn(CN3CCN(C)CC3)c3ccccc23)cc1	none
COc1ccc(Cl)cc1NC(=O)CN(C1CCCCC1)S(C)(=O)=O	Mcl1-Noxa inh 68
Cn1c(=O)c(Nc2ccc(O)cc2)c2c3c(cccc31)C(=O)c1ccccc1-2	Mcl1-Noxa inh 66.5
CC(=O)c1ccccc1NCC(=O)Nc1ccc(C)cc1	none
NNC(=O)c1cc2cc3ccccc3nc2s1	none
COc1cccc(/C=N/Nc2nn3cnnc3c3ccccc23)c1O	Mcl1-Noxa inh 53
COc1ccc(-c2ccc(C#N)c(SCC(=O)Nc3sc4c(c3C#N)CCC4)n2)cc1OC	Mcl1 Bid PPI 73
CCOC(=O)C(C)On1c(-c2ccccc2)nc2ccc([N+](=O)[O-])cc21 (centres undefined)	none
CN(C)c1ccc(C(=O)/C=C/c2ccc(Br)cc2)cc1	Bim-Mcl-1 82.0
Nc1c(C(=O)c2ccccc2)oc2ccccc12	none
CC(C)(C)c1nc(NCCN2CCOCC2)c2nnn(Cc3ccccc3Cl)c2n1	Bim-Mcl-1 41.0
Cc1nn(-c2ccccn2)c2c1C(=O)C(Br)CC2 (centres undefined)	Mcl1-Noxa inh 55
COc1ccc(C2=CC(=O)C=CC2=O)cc1	Mcl1-Noxa inh 87 (no result: Bim-Mcl-1)
COc1ccc(Nc2nc(-c3ccc(OC)cc3)cs2)cc1	none
CCN1CCCc2cc(CN(CCN3CCOCC3)C(=S)Nc3ccccc3OC)ccc21	Mcl1-Noxa inh 60
O=C1C=CC(=O)N1c1ccc(Sc2ccc([N+](=O)[O-])cc2)cc1	Mcl1-Noxa inh 73 (no result: Bim-Mcl-1)
COc1ccc(CCN2CC(C(=O)NCc3ccc(F)cc3)CC2=O)cc1OC (centres undefined)	none (no result: Bim-Mcl-1)
NS(=O)(=O)c1ccc(NCc2c(F)cccc2Cl)cc1	none
O=C(CCSc1ccc(Cl)cc1)c1cccs1	Mcl1-Noxa inh 57
O=[N+]([O-])c1ccc(NC(=S)NCCc2ccc(F)cc2)cc1	Mcl1-Noxa inh 52
Cc1ccc(CN2C(=O)N/C(=C\c3cccn3-c3cccc(C(=O)O)c3)C2=O)cc1	none
C=C1c2cccc(O)c2C(O)=C2C(=O)[C@]3(O)C(O)=C(C(N)=O)C(=O)[C@@H](N(C)C)[C@@H]3[C@@H](O)[C@H]12	none
CC(C)c1cc(C(=O)O)c2cnn(C(C)C)c2n1	none (no result: Bim-Mcl-1)
CCOC(=O)N1CCN(c2nc(C)c3c(n2)CCCC3=O)CC1	Mcl1 Bid PPI 71
CC1=NCCN1S(=O)(=O)c1cc(Cl)ccc1Cl	none
O=C1/C(=C\c2ccco2)CCC/C1=C\c1ccco1	none
C/C=C\C=C/C(=O)Nc1cccc(C2=NOC3(C2)C[C@H](C(N)=O)N(C(=O)Cc2ccc([N+](=O)[O-])cc2)C3)c1 (some centres undefined)	Mcl1-Noxa inh 65.0 (no result: Bim-Mcl-1)
S=C(NNc1ccnc2cc(Cl)ccc12)Nc1ccc(Cl)cc1Cl	Mcl1 Bid PPI 62, Mcl1-Noxa inh 85 (no result: Bim-Mcl-1)
